Assay outcomes: PubChem BioAssay, several laboratories
CYP2C9 act = human CYP2C9 activators, primary screen, biochemical, luminescence. 96,000 tested, 1.4% active. recombinant CYP2C9, luciferin-H conversion; active compounds read high; factor 1 = untreated enzyme, 0 = blocked. AID 1024, 2008. activation factor at 5 µM;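 active = activation factor of 2 or more for CYP2C9 at a 5 µM dose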;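 also: 0 = sulfaphenazole-blocked wells and 1 = vehicle-only wells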
sEH act = soluble epoxide hydrolase activators, primary screen, biochemical, human sEH | purified human sEH enzymatic activity, activator screen | activation, % at 2 µM | 91,000 tested, 0.04% active | AID 717, 2007; in the data active = activation above about 37%
CYP2C9 inhib = blockers of cytochrome P450 2C9 activity – biochemical, luminescence, ADME assay, primary screen; P11712; CYP2C9 Supersomes, luciferin-H conversion; 96,000 tested, 20% active; inhibition, % at 5 µM;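 active = blocking of liver enzyme CYP2C9 beyond about 50% at 5 µM, limit read from the data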
CYP2C19 inhib = blockers of cytochrome P450 2C19 activity – biochemical, luminescence, ADME assay, primary screen. CYP2C19 Supersomes, luciferin-H EGE luminescence, 30 min. inhibition, % at 5 µM. 96,000 tested, 21% active. AID 778, 2007;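 active = CYP2C19 inhibition above a set limit at 5 µM in the primary screen, cut at about 50% in these data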;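 also: plate controls were negative control wells for no effect and 2.5 mM tranylcypromine positive control for full effect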
Target sequence (P33261 whole entry, looked up): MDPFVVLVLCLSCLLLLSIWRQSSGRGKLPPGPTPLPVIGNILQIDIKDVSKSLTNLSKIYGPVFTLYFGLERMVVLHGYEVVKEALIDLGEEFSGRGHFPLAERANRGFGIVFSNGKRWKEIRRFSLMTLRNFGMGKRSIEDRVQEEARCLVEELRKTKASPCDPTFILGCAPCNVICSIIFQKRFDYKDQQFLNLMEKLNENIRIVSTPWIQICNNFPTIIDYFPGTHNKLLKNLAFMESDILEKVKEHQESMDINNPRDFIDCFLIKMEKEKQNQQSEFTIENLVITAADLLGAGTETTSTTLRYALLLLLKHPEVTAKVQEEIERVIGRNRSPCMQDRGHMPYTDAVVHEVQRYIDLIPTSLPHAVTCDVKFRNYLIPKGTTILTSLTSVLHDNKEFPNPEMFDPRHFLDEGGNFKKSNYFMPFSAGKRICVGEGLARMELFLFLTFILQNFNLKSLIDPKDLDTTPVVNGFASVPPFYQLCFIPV
sEH inhibitor = soluble epoxide hydrolase inhibitors, primary screen, biochemical, human sEH; Bifunctional epoxide hydrolase 2 (Homo sapiens), P34913; recombinant human sEH enzymatic activity assay; inhibition, % at 2 µM; 91,000 tested, 0.34% active; AID 707, 2007; in the data active = inhibition above about 80%
CYP2C19 activ = human CYP2C19 activators, primary screen, biochemical, luminescence; recombinant CYP2C19, luciferin-H EGE luminescence; active compounds read high; 0 = fully inhibited enzyme, 1 = untreated enzyme; activation factor at 5 µM; AID 1025, 2008; 96,000 tested, under 10 active;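 active = activation factor of at least 2 at 5 µM in the primary screen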;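 also: 0 = wells with 2.5 mM tranylcypromine and 1 = vehicle-only wells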
* hit, by the source's call. The list is not random: actives were taken first. Their share in the collection is about 27%.

`CCC1(C)CC(C(CC(=O)O)c2ccc(C)cc2)CCO1` (configuration not stated) gave CYP2C9 act 0.5, sEH act 20, CYP2C9 inhib 49, CYP2C19 inhib 29, sEH inhibitor -27 and CYP2C19 activ 0.7.
Screening Cc1ccc(C2CC(c3ccc(F)cc3)Nc3nc(N)nn32)cc1 (configuration not stated) returned CYP2C9 act 1.2, CYP2C9 inhib -16, CYP2C19 inhib 28 and CYP2C19 activ 0.7.
Screening Cc1cccn2cc(CNC(=O)C3CCCCC3)nc12 returned sEH act 5 and sEH inhibitor -7.
For CC(=O)c1cccc(NS(=O)(=O)N(C)C)c1 the results were CYP2C9 act 1.2, sEH act 0, CYP2C9 inhib -18, CYP2C19 inhib -12, sEH inhibitor 2 and CYP2C19 activ 1.1.
CCOC(=O)c1c(NC(=O)CSc2nnnn2C)sc(CC)c1C was read as CYP2C9 act 0.5, CYP2C9 inhib 48, CYP2C19 inhib 83* and CYP2C19 activ 0.2.
`Cn1c(SCc2ccccc2F)nnc1-c1cnccn1` gave CYP2C9 act 1, sEH act -6, CYP2C9 inhib -4, CYP2C19 inhib 62*, sEH inhibitor 4 and CYP2C19 activ 0.4.
For O=C(CSc1nnnn1C1CCCCC1)NCc1ccc2c(c1)OCO2 the results were CYP2C9 act 0.1, sEH act 0, CYP2C9 inhib 92*, CYP2C19 inhib 92*, sEH inhibitor 1 and CYP2C19 activ 0.1.
For Cc1ccc2occ(C(c3nnnn3C3CCCC3)N3CCN(C(=O)c4ccco4)CC3)c(=O)c2c1 (configuration not stated) the results were CYP2C9 act 0.2, sEH act -9, CYP2C9 inhib 83*, CYP2C19 inhib 82*, sEH inhibitor 9 and CYP2C19 activ 0.2.
`COC(=O)CSc1nnc(CNc2nc(-c3ccccc3)cs2)n1C` gave sEH act -1 and sEH inhibitor 4.
Screening Cc1cccc(NC(=O)c2oc3c(c2C)C(=O)CC(C)(C)C3)n1 returned CYP2C9 act 0.8, sEH act -12, CYP2C9 inhib 18, CYP2C19 inhib 4, sEH inhibitor 17 and CYP2C19 activ 1.
For Cc1nn(CCC(=O)NNC(=S)Nc2ccc(Cl)cc2)c(C)c1[N+](=O)[O-] the results were sEH act -3 and sEH inhibitor 8.
CC(C)C[C@H](NC(=O)OC(C)(C)C)c1nnc(SCC(=O)Nc2ccc(Br)cc2)o1 was read as CYP2C9 act 0.8, sEH act 11, CYP2C9 inhib 24, CYP2C19 inhib 65*, sEH inhibitor -13 and CYP2C19 activ 0.3.
`CSc1nnc2c3cc(C)ccc3n(Cc3ccccc3)c2n1` gave CYP2C9 act 0.7, CYP2C9 inhib 30, CYP2C19 inhib 8 and CYP2C19 activ 0.9.
Screening Cc1ccc(S(=O)(=O)N2CCCC2C(=O)OCc2ccco2)cc1 (configuration not stated) returned CYP2C9 act 1.2, sEH act -4, CYP2C9 inhib -17, CYP2C19 inhib 24, sEH inhibitor 7 and CYP2C19 activ 0.8.
O=C(CN(Cc1cccs1)C(=O)CNC(=O)c1ccco1)NC1CCCCC1 was read as CYP2C9 act 0.5, sEH act 14, CYP2C9 inhib 50*, CYP2C19 inhib 9, sEH inhibitor -12 and CYP2C19 activ 0.9.
Screening Cc1ccc2cccc(S(=O)(=O)N3CCN(c4cccc(Cl)c4)CC3)c2n1 returned CYP2C9 act 0.9, sEH act -3, CYP2C9 inhib 11, CYP2C19 inhib 92*, sEH inhibitor 1 and CYP2C19 activ 0.1.
For CCCCN(C)/C=N/c1c(C#N)cnn1-c1ccc(C)cc1 the results were CYP2C9 act 0.4, sEH act 20, CYP2C9 inhib 60*, CYP2C19 inhib 40, sEH inhibitor -18 and CYP2C19 activ 0.6.
Screening Cc1cc(C)nc(NS(=O)(=O)c2ccc(NC(=O)CCN3C(=O)c4ccccc4C3=O)cc2)n1 returned CYP2C9 act 0.9, CYP2C9 inhib 7, CYP2C19 inhib 0 and CYP2C19 activ 1.
Screening CCN(CC)C(=O)CSc1nc(-c2cccs2)cc(-c2cccs2)c1C#N returned sEH act 3 and sEH inhibitor -1.
`CCN(CC)S(=O)(=O)c1ccccc1/C=N\O` gave CYP2C9 act 0.9, CYP2C9 inhib 10, CYP2C19 inhib 49 and CYP2C19 activ 0.5.
`Cc1ccc(OCC(=O)Nc2ccc(S(=O)(=O)Nc3onc(C)c3C)cc2)cc1` gave CYP2C9 act 0.9, CYP2C9 inhib 12, CYP2C19 inhib -2 and CYP2C19 activ 1.
Screening CCN(CC)c1ccc(SS(=O)(=O)O)cc1 returned CYP2C9 act 1.1, sEH act -5, CYP2C9 inhib -9, CYP2C19 inhib -12, sEH inhibitor 5 and CYP2C19 activ 1.1.
Screening CCCCCCc1nc2ccccc2c(=O)n1NC(=O)c1c(O)c2cccc3c2n(c1=O)CC3 returned sEH act -13 and sEH inhibitor 13.
`COc1ccc(C(=O)Nc2cc(C(F)(F)F)ccc2Cl)cc1OC` gave CYP2C9 act 2.5*, sEH act 11, CYP2C9 inhib -147, CYP2C19 inhib 3, sEH inhibitor -7 and CYP2C19 activ 1.
`CCCC(C(=O)NC1CCCC1)N(Cc1cccs1)C(=O)c1snc(C(N)=O)c1N` (configuration not stated) gave CYP2C9 act 0.8, CYP2C9 inhib 19, CYP2C19 inhib 28 and CYP2C19 activ 0.7.
`COc1cc(N2CN=c3s/c(=C\c4ccccn4)c(=O)n3C2)cc(OC)c1OC` gave CYP2C9 act 0.4, CYP2C9 inhib 56*, CYP2C19 inhib 22 and CYP2C19 activ 0.8.
Screening COc1ccc(C)cc1NC(=O)CSc1nnc(COc2ccccc2)n1Cc1ccco1 returned CYP2C9 act 0.5, sEH act -12, CYP2C9 inhib 49, CYP2C19 inhib 87*, sEH inhibitor 11 and CYP2C19 activ 0.1.
